Source: PubChem BioAssay AID2061310 (National Center for Advancing Translational Sciences (NCATS), 2025)
Inconclusive results are not listed. Where a call stands in place of a potency, no number is given. Activity calls are given as the source filed them. The call rests on the fitted dose curve; in most records, active means well fitted curve in the direction sought with a large enough effect; inconclusive means small, poorly fitted or top-dose-only effect, or another doubt; inactive means no such curve, though single readings can be large or run the other way.

Biological target: Retinal dehydrogenase 2 (Homo sapiens) (UniProt O94788)
Test: qHTS for Inhibitors of the Aldehyde Dehydrogenase Family (ALDH1A2) Validation screens
Details: Potency: ALDH1A2 inhibition qHTS validation

Compound	Potency
CC(C)N(CCC(=O)c1ccc2ccccc2c1)Cc1ccccc1	5.62 µM (active)
N/C(=N\OC(=O)c1ccccc1)c1ccccn1	inactive
O=C(OC1C[C@@H]2CC3C[C@H](C1)N2CC3=O)c1c[nH]c2ccccc12 (some centres undefined)	inactive
Cc1ccc(C(=O)Nc2cccc(C(=O)O)c2)cc1	inactive
CCOC(=O)CNS(=O)(=O)c1cc(-c2nnc(Nc3cccc(O)c3)c3ccccc23)ccc1C	inactive
CC(C)(C)c1ccc(S(=O)(=O)/C=C/C#N)cc1	2.82 µM (active)
CCOC(=O)CSc1nc2c(sc3ccccc32)c(=O)n1CCCN1CCCC1	inactive
CCOc1ccc(-c2cc(C(=O)N3CCN(c4ccccn4)CC3)c3ccccc3n2)cc1	inactive
CCCN(CCC)C(=O)Cn1c(=O)n(-c2ccc(C)cc2)c(=O)c2ccc(C(=O)NCc3ccccc3Cl)cc21	inactive
